This is part of a sample that, as a whole, favours compounds with a hit. Of some 83,000 tested, about 20% had one in any assay.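 Step 1: grow cells in 96-well plates. Step 2: add test compound at a single concentration. Step 3: incubate 48 h. Step 4: record percent growth.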 Unmarked numbers belong to inactive results. Calls of active or inactive are those of the source. How the source made its calls: active means growth percent below 10; inactive means the rest.
What follows are compounds tested on M14 melanoma (assay: NCI-60 one-dose screen, 48 h (100 = growth as untreated, 0 = no growth, -100 = all killed)). Details: 10 µM unless noted.

Row | Compound | growth
1 | C=CC(=O)Nc1cccc(-c2nc(SC)nc(NCc3ccccc3)c2C#N)c1 | 71.3%
2 | COC(=O)c1ccc2oc(NC(=O)c3ccc(Nc4ccc([N+](=O)[O-])cc4C)c([N+](=O)[O-])c3)nc2c1 | 110%
3 | COc1cc(/C=C/c2cc(/C=C/c3ccc(O)c(OC)c3)n(-c3c(Cl)cccc3Cl)c(=O)n2)ccc1O | 7.71% (active)
4 | CSc1nc(Nc2cccc(NC(=O)CCl)c2)c(C#N)c(-c2cccc([N+](=O)[O-])c2)n1 | 48.7%
5 | CC(C)(C)N1CCC1CN (stereo not drawn) | 101%
6 | Cc1ccc(NC(=O)/C=C/c2ccccc2)c(C(N)=O)c1 | 27%
7 | COc1ccc(-n2nc(C)c3c(Nc4ccc(NC(=O)Nc5cccc(C(F)(F)F)c5)cc4)ncnc32)cc1 | -0.151% (active)
8 | O=C1OCC2=C1C(c1ccncc1)c1cc3c(cc1N2CCO)OCO3 (stereo not drawn) | 107%
9 | C#Cc1cccc(NC(=O)c2ccccc2NC(=O)C=C)c1 | 103% [8.25 µM]
10 | CCOc1cc2ncc(C#N)c(Nc3ccc(F)c(Cl)c3)c2cc1NC(=O)CC1CCSS1 (stereo not drawn) | -66.8% (active)
11 | CN(Cc1cc(Cl)cc(Cl)c1O)Cc1cc(Cl)cc(Cl)c1O | 71%
12 | CC(=O)O[C@H]1[C@@H]2OC(=O)C(CSc3ccccc3)[C@@H]2C[C@H]2O[C@]2(C)CC/C=C(\C)CCC[C@@H]1C (stereo partly drawn) | 51.7%
13 | COc1ccc(/C=N/C2=C(C#N)C(c3ccc(N(C)C)cc3)c3ccc4ccccc4c3O2)cc1 (stereo not drawn) | 44%
14 | C[n+]1ccccc1/C=C/c1ccc2cccc(O)c2n1 | 103%
15 | Cc1nn(-c2ccc(F)cc2)c2ncnc(Oc3ccc(NC(=O)Nc4ccc(Cl)c(C(F)(F)F)c4)cc3)c12 | 106%
16 | COc1ccc(C(=O)c2sc3nc(C)cc(C)c3c2N)cc1OC | 105%
17 | C=CC(=O)Nc1cccc(-c2nc(SC)nc(Nc3ccccc3OC)c2C#N)c1 | 50.4%
18 | Nc1nc2ncc(CCNc3ccc(C(=O)O)cc3)nc2c(=O)[nH]1 | 107%
19 | CCCSc1ccc2nc(NC(=O)OC)[nH]c2c1 | 0.47% (active)

Row | Compound | growth
20 | CCCc1cc(=O)n2c(C(=O)Nc3ccc(F)cc3)c(C(=O)Nc3ccc(F)cc3)sc2n1 | 70.9% [30 µM]
21 | O=C(/C=C/c1ccccc1)c1ccc(O)c(CN2CCN(c3cc4c(cc3F)c(=O)c(C(=O)O)cn4C3CC3)CC2)c1 | 27.9%
22 | CCOC(=O)c1sc2nc(-c3cccc(OC)c3)nc(N3CCOCC3)c2c1C | 120%
23 | CCCCCCCCCCCCC[N+](C)(C)Cc1ccccc1 | -66.6% (active)
24 | CCCOc1ccc2nc(NC(=O)OC)[nH]c2c1 | 2.83% (active)
25 | Nc1n[nH]c2ccc([C@@H]3Nc4ccc5cn[nH]c5c4[C@H]4C5CCC(C5)[C@@H]34)cc12 (stereo partly drawn) | 10.7%
26 | O=c1nc2oc3ccc4ccccc4c3cc-2s1 | -33.4% (active)
27 | COC(=O)c1cccc(NC(=O)c2ccc(-c3cccc(N)c3)o2)c1 | 112%
28 | CCOC(=O)c1c(C)oc2ncnc(N3CCN(C(=S)Nc4ccccc4)CC3)c12 | 104%
29 | CCCCN(CCCC)CCCn1c(-c2ccccc2)ccc1-c1ccccc1 | 77.6%
30 | CN1CCN(CCCOc2cccc3nc(Nc4ccc(Cl)c(F)c4)ccc23)CC1 | -27.7% (active)
31 | COc1cccc(/C=N/NC(=O)c2ccccc2Nc2ccnc(C(F)(F)F)c2)c1O | -30.1% (active)
32 | COc1cc2nc(N3CCCC3)nc(NCc3ccccc3)c2cc1OC | -71.2% (active)
33 | COc1cc2c(cc1-c1c(C)noc1C)ncc1nc(-c3ccccn3)n([C@H](C)COC(F)F)c12 | 49.5%
34 | COc1cccc(-c2nc3sccn3c2-c2ccnc(NCCCNS(=O)(=O)c3c(Cl)cccc3Cl)c2)c1 | 60.5%
35 | N#Cc1c(-c2ccc(Cl)cc2)nc(NN=Cc2ccco2)nc1N1CCOCC1 | 71.4%
36 | O=C(Nc1cccc2[nH]c(C(F)(F)F)nc12)c1ccc(-n2cnnn2)cc1 | 107%
37 | CC1CCNC(C)C1 (stereo not drawn) | 102%
38 | CCN(CC)c1ccc(-c2cc(-c3cc(OC)c(OC)c(OC)c3)nc(N3CCOCC3)c2C#N)cc1 | -53.9% (active)
